# From PubChem
# Hits are enriched below; roughly 20% of the tested compounds scored in any of these assays.
# Cycloheximide cs = affects cycloheximide protein synthesis inhibition readout, counter-screen | cell reporter, cycloheximide protein synthesis inhibition counterscreen | max response, % | hit rate 12% among 300,000; in the data active = max response mostly above about 13%, no sharp cut-off; inactive = mostly below about 14%; also: read at 38.3 µM for the half of the compounds with a filed dose; 0% is about no effect
# Pf growth 48h = inhibits P. falciparum growth in the first generation, 48 h; P. falciparum luciferase growth in erythrocytes, 48 h; Potency, µM (highest dose often 28.7 µM), inactives show at the highest dose activity change, negative = inhibition, most hits filed as inhibitors; hit rate 5.9% among 310,000; AID 504832; also: potency is read from the fitted curve at half-maximal effect; % is scaled to controls: 0 for no effect and ±100 for the full control effect
#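 Luciferase-expressing parasites in RBCs, 2% Hct / 0.1% parasitemia final; RPMI 1640 + 0.5% Albumax; 37 C, 5% CO2, one generation; luminescence read-out, lower signal = inhibition.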
# Pf growth 96h = P. falciparum growth inhibition at 96 hour, primary screen for plastid delayed-death inhibitors | P. falciparum luciferase reporter growth, 96 h | Potency, µM (highest dose often 28.7 µM), for inactives: at the highest dose activity change, negative = inhibition, usual class: inhibitors | hit rate 6.9% among 320,000; also: potency is read from the fitted curve at half-maximal effect; % is scaled to controls: 0 for no effect and ±100 for the full control effect
#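 96 h incubation, 37 C, 5% CO2, of luciferase-reporter P. falciparum-infected RBCs (2% hematocrit, 0.05% parasitemia final) with test compounds; endpoint luminescence.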
# Shiga inhibitor = inhibitors of Shiga toxin in Vero cells; Vero cells, Shiga toxin protein synthesis inhibition reporter; inhibition, % at 38.7 µM; hit rate 9.2% among 290,000; AID 2315; in the data active = inhibition mostly above about 28%, no sharp cut-off; inactive = mostly below about 43%; also: 0% is about no effect
# HCMV inh = human cytomegalovirus inhibition; hit rate 4.5% among 410,000; AID 1259415; activity change, negative = inhibition, % at 57.5 µM; HFF cells, HCMV-luciferase reporter, 72 h; hits give low values; in the data active = activity change below about -60%; inconclusive = no clear call, values can overlap the other calls; inactive = above about -39%; also: % is scaled to controls: 0 for no effect and ±100 for the full control effect
#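 Inhibition of viral replication was scored as loss of reporter luminescence in HFFs infected with HCMV-luciferase (MOI 1 PFU/cell) for 72 h; compounds tested at 2 doses, normalized to buffer and Salinomycin controls.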
# Active calls of the source: *; i = inactive; ? = inconclusive; · = no result given. Unless noted, calls follow the shape of the dose curve; as a rule, active = well fitted inhibition curve with a large enough effect; inconclusive = small, poorly fitted or top-dose-only effect, or another doubt; inactive = no such curve, though single readings can be large or run the other way.
SMILES,Cycloheximide cs,Pf growth 48h,Pf growth 96h,Shiga inhibitor,HCMV inh
Cc1ccc2c(C)nc(NC3=NCN(CCc4ccccc4)CN3)nc2c1,-5,2.6µM*,239%,-13,·
CCC(C)NC(=O)COC(=O)c1ccc(Cl)cc1O (centres undefined),8,-26%,17%,-5,-6
COc1ccc2cc(CNCCOCCOCCNCc3ccc4cc(OC)ccc4c3)ccc2c1,·,·,·,·,-98*
COC(=O)[C@@]12CCCCN1[C@H](c1ccc(-c3ccc(Cl)c(Cl)c3)c(OC)c1)[C@H]1C(=O)N(C)C(=O)[C@H]12,·,·,·,·,8
Cc1ccc(-c2nc(C)c(CCNC(=O)c3cccs3)s2)cc1,·,·,·,·,13
O=C(Nc1ccc(Cl)cc1C(=O)NCC1CCCO1)c1ccc(Cl)cc1Cl (centres undefined),-1,8.3µM*,-13%,-1,-20
CCCCn1c(=O)c2oc3ccccc3c2n(Cc2ccccc2C)c1=O,·,·,·,·,-17
N#C/C(=C/c1ccc(N2CCOCC2)o1)C(=O)Nc1ccccc1,36*,11%,14%,76*,58
COCCn1c(SCC(=O)N2CCCCC2)nc2c(c1=O)SC(C)C2 (centres undefined),-1,?,?,-2,-30
CC(=O)CSc1cc(C)nc2c(-c3ccccc3)c(C)nn12,-1,45%,-27%,-2,19
Cc1cc(NC(NC(=O)c2ccco2)(C(F)(F)F)C(F)(F)F)no1,13,-1%,?,-1,37
O=C(Nc1ccc(F)cc1F)N1CCC(c2nc3ccccc3o2)CC1,-4,12%,110%,9,-2
CCN(CC)CCN(C(=O)c1ccc2c(c1)CCCC2)c1nc2cc(OC)c(OC)cc2s1,-1,?,?,-3,·
Cc1ccc(-c2nnn3c2nc(N2CCC(C)CC2)c2ccccc23)cc1,·,·,·,·,49
Cc1nc2ccccc2nc1N/N=C/c1ccc(O)cc1,40*,27%,41%,53*,-17
CN(Cc1cccs1)C(=O)CSc1nc2ccccc2[nH]1,47*,32%,97%,123*,45
CCOc1ccccc1N(CC(=O)Nc1ccccc1F)S(=O)(=O)c1ccccc1,2,10µM*,?,-4,-104*
CCN1CCN(C(=O)c2ccc3c(c2)N(Cc2cccc(Cl)c2)C(=O)c2ccccc2S3(=O)=O)CC1,·,·,·,·,-65*
COc1ccc(CCCNC(=O)C2(C)Cc3c(-c4cccc(C(N)=O)c4)ccnc3O2)cc1 (centres undefined),·,·,·,·,-12
COc1ccc(-c2cc(C(F)(F)F)nc(SCCC(=O)NCc3ccccc3)n2)cc1,-2,15µM*,·,-8,9
Cc1ccc(/C=N/N2CCN(c3ccccn3)CC2)o1,35*,53%,33%,75*,9
Nc1ncnc(Nc2ccccc2)n1,·,-2%,17%,·,-9
Cc1nn(-c2ccccc2)c(Cl)c1/C=N/Nc1nc2ccccc2[nH]1,39*,0.74µM*,0.74µM*,146*,45
C/C(=N\NC(=O)CCn1nnc2ccccc21)c1ccco1,19*,56%,83%,35,37
O=C(Cc1ccc(Cl)cc1)Nc1ccc(CN2CCCCC2)cc1,-2,?,12µM*,5,-13
SMILES,Cycloheximide cs,Pf growth 48h,Pf growth 96h,Shiga inhibitor,HCMV inh
CC(=O)c1cccc(NC(=O)c2nc(-c3ccc(C)cc3)n3c2CCCCC3)c1,·,·,·,·,-1
COC1CCN(C(=O)c2cc(COc3cc(C)ccc3C)on2)CC1,·,·,·,·,-1
COc1ccc(/C=C2\SC(=S)N(CCC(=O)NCCCN3CCOCC3)C2=O)cc1,13*,?,31%,28,-19
COc1ccc(Cl)cc1S(=O)(=O)NC(C)C(=O)NCCCn1ccnc1 (centres undefined),·,3%,13µM*,·,18
COc1ccc(NC(=O)c2cc(-c3cc(Cl)ccc3C)n[nH]2)cc1OC,·,·,·,·,9
Cc1cccc(C)c1NC(=O)c1cn(-c2ccccc2)nc1-c1ccccc1,-2,-23%,-42%,-7,-64*
COc1ccc(/C=C/C(=O)C2(O)CCCCC2)cc1,19*,0%,-9%,47*,-8
COCCCN=C1NN=C(c2cc(C)n(-c3ccccc3F)c2C)CS1,19,-40%,-144%,50,?
COc1ccc(C/C(N)=N/OC(=O)c2cccs2)cc1,19,46%,3%,38,41
O=C(CS(=O)(=O)Cc1ccccc1)Nc1ccc(Br)cc1F,·,·,·,·,15
C/C1=C/CCCc2cc(OS(=O)(=O)C(F)(F)F)ccc2OCC1,·,·,·,·,-5
COc1ccc(C2CCCN2C(=S)Nc2ccc(C)cc2C)cc1OC (centres undefined),4,-25%,39%,-3,20
O=C(O)Cc1sc(Nc2cccc3ccccc23)nc1-c1ccc(F)cc1,7,-5%,12%,6,-24
C[C@H](CO)N1C[C@H](C)[C@@H](CN(C)C(=O)Nc2ccc3c(c2)OCO3)Oc2c(NC(=O)Cc3ccccc3)cccc2C1=O,·,·,·,·,31
O=C(/C=C/c1ccco1)N1CCCC(c2ccccc2)C1 (centres undefined),23*,12%,32%,47*,?
Cc1ccc(-c2cc(C(F)(F)F)n3ncc(-c4ccc(Cl)cc4)c3n2)cc1,·,·,·,·,-2
CC1CCN(C(=O)c2ccc(S(=O)(=O)Cc3ccccc3F)c([N+](=O)[O-])c2)CC1,-5,0%,?,-13,-76*
O=C(CNC(=O)c1sc2ccccc2c1Cl)NCc1ccccc1,7,55%,44%,35,9
CCOC(=O)C1=C(O)c2ccccc2C(=O)/C1=C\c1ccc(C)cc1,-1,2.9µM*,4.1µM*,16,·
CCOc1ccc(NC(=O)Nc2ccccc2C(N)=O)cc1,29*,12%,4%,46*,-25
O=C(Cn1c(=O)c2cccn2c2ccccc21)NCCc1ccccc1,-3,11%,?,7,-23
COc1cccc(C2OC(=O)c3ccccc3N2C(C)=O)c1OC(C)=O (centres undefined),-1,-7%,12µM*,2,-10
COc1ccc(CNC(=O)C2CC(c3ccccc3[N+](=O)[O-])=NO2)cc1 (centres undefined),29*,5%,36%,65*,37
CS/C(=N\S(=O)(=O)c1cccs1)NC(=O)CSc1nc2ccccc2s1,2,·,6.6µM*,8,44
CCCCCN1C(C(=O)c2ccccc2)=C(NC(=O)c2ccc(OC)cc2)c2ccccc2S1(=O)=O,·,·,·,·,-3
